# HT1080 IDH1KD tx – HT-1080 IDH1 knockdown cell toxicity (counter line) | Potency, µM (titrated, usually from 46.1 µM), for the others: at the top dose activity, negative = toxicity, hits mostly cytotoxic | AID 686971 | 2% of 360,000 active | HT-1080 IDH1 knockdown viability, ATP luminescence, 48 h;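 also: potency is read from the fitted curve at half-maximal effect; 0% = DMSO wells and -100% = cell-free medium wells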
#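 % activity derives from luminescence (CellTiter-Glo), normalised to DMSO and no-cell wells. HT-1080-IDH1KD cells, 750/well, had 48 h compound exposure at 37 °C.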
# TDP1 cell CPT – growth inhibition of DT40 Tdp1-/-;hTDP1 cells with camptothecin (screen for TDP1 inhibitors) | chicken DT40 Tdp1-/-;hTDP1 cells + 20 nM CPT, ATP luminescence, 48 h | Potency, µM (highest dose often 46.2 µM), inactives show at the top dose activity change, negative = growth inhibition, usual class: inhibitors | 12% of 420,000 active | AID 686979; also: potency is read from the fitted curve at half-maximal effect; nearly all actives have a fitted effect of over 55% in size
#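 Chicken DT40 Tdp1-/- cells stably complemented with human TDP1 were seeded at 400 cells/well in medium containing 20 nM camptothecin, exposed to pin-transferred compounds, and grown at 37 °C for at least 48 hr. Viability was read as ATP luminescence.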
# DT40 TDP1 no CPT – qHTS for Inhibitors of human tyrosyl-DNA phosphodiesterase 1 (TDP1): qHTS in cells in absence of CPT | DT40 Tdp1-/- hTDP1 cells, no CPT, ATP luminescence, 48 h | Potency, µM (titrated, usually from 46.2 µM), without a hit: at the highest dose activity change, negative = growth inhibition, most hits filed as inhibitors | 15% of 420,000 active | AID 686978, 2013; also: potency is read from the fitted curve at half-maximal effect; nearly all actives have a fitted effect of over 55% in size
#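 Luminescent ATP content (CellTiter-Glo) served as the growth readout. Knockout chicken DT40 cells expressing human TDP1 were exposed to compounds without camptothecin for a minimum 48 hr at 37 °C.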
# IL1B secr inh – inhibitors of inflammasome signaling (IL-1 beta secretion); THP-1 LPS/ATP IL-1B secretion, AlphaLISA, 16 h; active compounds read low; activity change, % at 57.5 µM; 4.7% of 360,000 active; AID 743279; in the data active = activity change below about -50%; inconclusive = mostly about -30% to -49%
#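 Secreted IL-1B measured by AlphaLISA bead assay after 16 h compound exposure of THP-1 cells; compounds (final up to 57.5 uM) added 1 h before LPS (250 ng/mL) and ATP (1.25 mM) stimulation; lower signal means less secretion.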
# HT1080NT lethal – kills 2HG-producing HT-1080-NT fibrosarcoma cells; HT-1080-NT fibrosarcoma viability, CellTiter-Glo ATP luminescence, 48 h; Potency, µM (titrated, usually from 46.1 µM), inactives show at the top dose activity, negative = less viability, actives largely listed as cytotoxic; 1.6% of 360,000 active; AID 686970;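 also: NT is the 2HG producing partner of a matched IDH1 knockdown line; potency is read from the fitted curve at half-maximal effect; 0% = DMSO-treated cells and -100% = media-only wells without cells; nearly all actives have a fitted effect of over 55% in size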
#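 Toxicity toward the 2HG-producing NT line was scored as %Activity, normalised to DMSO and no-cell wells, from CellTiter-Glo luminescence after 48 hours' treatment.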
# The depositor's hits bear a star; i = inactive; ? = inconclusive; . = no result shown. In the library only some 19% were active in any assay of this set; here they are far more common. Unless noted, calls follow the shape of the dose curve; as a rule, active = well fitted curve in the direction sought with a large enough effect; inconclusive = small, poorly fitted or top-dose-only effect, or another doubt; inactive = no such curve, though single readings can be large; an effect the other way counts as inactive or inconclusive. Unless noted, % is scaled to controls: 0 for no effect and ±100 for the full control effect.
SMILES,HT1080 IDH1KD tx,TDP1 cell CPT,DT40 TDP1 no CPT,IL1B secr inh,HT1080NT lethal
O=C(c1cc(F)c(F)cc1Cl)N1CCCc2ccccc21,-8.1%,0.6%,?,22.5,-3.1%
O=S(=O)(c1ccccc1Cl)N1CCN(c2nc(-c3ccccc3)nc3ccccc23)CC1,.,-25.8%,?,.,.
COc1ccc(Cl)cc1C(=O)NC(C)C,7.2%,7.3%,22.4%,0.0,7.2%
O=C(Nc1ccc2c(c1)OCCO2)c1cccs1,-14.3%,?,0.0%,-22.6,-13.3%
CCn1c(=N)n(CC(=O)c2ccco2)c2ccccc21,-2.3%,13µM*,?,18.3,-1.9%
COc1ccc(NC(=O)Cc2ccccc2)cn1,-2.9%,-7.7%,-3.3%,16.0,8.8%
CCOc1ccc(-c2[nH]ncc2Oc2ccccc2OCC)c(O)c1,?,6.51µM*,?,-15.4,?
CCCOc1ccccc1C(=O)N1CCCCC1CCN1CCCCC1 (stereo not given),.,-5.5%,-5.0%,.,.
Cc1ccc(C(=O)N2CCC(C(=O)NC3CCCCCC3)CC2)cc1,-3.5%,-11.6%,-12.8%,20.6,6.3%
CCOc1ccc(NC(=O)CSc2nc(-c3cccs3)cc(C(F)(F)F)c2C#N)cc1,.,-7.4%,-2.2%,.,.
CC(C)C[C@H]1CN([C@@H](Cc2ccccc2)CN2CCC[C@@H]2CN2C(=O)C(=O)NC[C@@H]2Cc2ccccc2)C(=O)C(=O)N1CC1CCCCC1,16.4µM*,20.6µM*,16.4µM*,-58.7*,?
COc1ccc(C2CC(c3ccc4ccccc4c3)=NN2C(=O)CN2CCC(C(N)=O)CC2)cc1 (stereo not given),?,?,?,-81.6*,?
CCSc1ccc([C@@H]2[C@@H]3C(=O)N(CC)C(=O)[C@@H]3[C@]3(C(=O)OC)CCCCN23)cc1OC,1.2%,-11.3%,?,-17.2,-3.2%
CC1c2cccn2CCN1S(=O)(=O)c1ccc(F)cc1 (stereo not given),-2.6%,10.5%,-6.1%,-11.2,3.5%
CC(C)(C)OC(=O)N1CCC(c2c(C(=O)N3CCN(c4ncccn4)CC3)cnn2-c2cccc(F)c2)CC1,.,-3.0%,-5.9%,.,.
CCOc1ccc(NC(=O)C(C)Oc2ccccc2C(=O)Nc2cccc(Cl)c2Cl)cc1 (stereo not given),-21.5%,?,18.4µM*,55.3,-16.6%
CCOc1ccc(NC(=O)CSc2ccc3nnc(-c4ccccn4)n3n2)cc1,7.6%,-2.8%,-10.1%,11.4,1.5%
Cc1nn(CCC(=O)Nc2ccc(Cl)cc2)c(C)c1S(=O)(=O)N1CCCCC1,.,20.6µM*,14.6µM*,.,.
Cc1cccc(Cn2c(NC3CCCC3)nc3c2c(=O)[nH]c(=O)n3C)c1,-7.9%,?,23.1µM*,-14.3,-5.0%
O=C(CCCN1C(=O)/C(=C\c2cccs2)SC1=S)Nc1ccccn1,-8.0%,?,16.4µM*,8.6,1.4%
CC(=O)c1ccc(OCC(O)CN2CCN(c3ccc(F)cc3)CC2)cc1 (stereo not given),8.4%,?,23.1µM*,-0.9,-0.8%
O=S(=O)(c1ccc(F)cc1)N1CCN(c2nc(-c3ccccc3)nc3ccccc23)CC1,.,?,12.6µM*,.,.
Cc1ccccc1CNCCCSc1nnnn1-c1ccccc1,.,-22.6%,-27.5%,.,.
CCC(=O)N1CCN(c2ccc(NC(=O)c3cc4ccccc4o3)cc2)CC1,4.9%,?,18.4µM*,-29.9,-0.1%
CCc1cccc(C)c1NC(=O)C1CCN(S(=O)(=O)c2cc(Br)cc3c2N(C(C)=O)CC3)CC1,.,17.1%,2.0%,.,.
SMILES,HT1080 IDH1KD tx,TDP1 cell CPT,DT40 TDP1 no CPT,IL1B secr inh,HT1080NT lethal
Cc1ccc(NS(=O)(=O)c2ccc(NC(=O)C3CCCO3)cc2)cc1 (stereo not given),-7.9%,?,11.6µM*,2.3,-11.8%
CCOC(=O)c1cnn(-c2cccc(Cl)c2)c1C1CCN(C(=O)OC(C)(C)C)CC1,.,23.1µM*,?,.,.
COc1ccc(OC)c2c(/C=C/c3c[nH]c4ccccc34)ccnc12,.,-111.0%,?,.,.
Cc1cc(OCC(=O)NNC(=O)c2cccnc2)cc(C)c1Cl,1.6%,?,10.7%,9.6,-5.1%
Cc1c(Cl)cccc1NC(=O)Cn1cc(C(F)(F)F)cc(Cl)c1=O,6.6%,-5.7%,-13.0%,0.0,-2.4%
CCn1c2ccccc2c2cc(NC(=O)c3cccc(OC)c3OC)ccc21,-22.7%,8.2µM*,4.11µM*,-26.3,-18.2%
COc1cc(/C=N/NC(N)=S)cc(Br)c1OCc1ccccc1F,-19.4%,6.51µM*,6.51µM*,32.2,-9.9%
Cc1nc2ccccn2c1-c1csc(Nc2ccc(C(=O)O)cc2)n1,3.26µM*,2.91µM*,3.66µM*,94.9,2.06µM*
Cc1cccc(C)c1OCC(O)CNC(C)c1ccccc1 (stereo not given),?,3.66µM*,5.17µM*,?,?
CC(OC(=O)c1nc(Cl)ccc1Cl)C(=O)NCc1ccccc1 (stereo not given),3.8%,7.3%,-10.3%,-21.8,1.3%
COc1ccc(C2/C=C\CC(NS(=O)(=O)c3ccc(C)cc3)CC(=O)N2Cc2ccccc2F)cc1 (stereo not given),-0.6%,23.1µM*,?,-22.4,-2.9%
COCCn1c(C)cc(O)c(C(c2ccc(Cl)cc2)N2CCCCC2)c1=O (stereo not given),.,4.1%,0.4%,.,.
O=C(N/N=C/c1c(F)cccc1Cl)c1cc(C2CC2)[nH]n1,-7.2%,16.2%,?,-12.0,1.1%
CCNC(=O)OCCC12CC3CC(CC(C3)C1)C2,12.0%,?,?,15.0,9.8%
Oc1ccc(/C=C/c2ccc3ccccc3n2)cc1,-20.7%,23.1µM*,20.6µM*,-16.1,-20.9%
CCOC(=O)c1ccc(-c2c(-c3ccc4c(c3)OCO4)noc2-c2ccsc2)cc1F,10.7%,?,?,21.1,2.1%
CCCCOc1ccc(C(=O)Nc2ccc(SC(F)F)cc2)cc1OC,-13.5%,-20.8%,?,-15.5,-2.5%
CC1CCN(c2nc3c(S(=O)(=O)c4ccccc4)nnn3c3ccc(Cl)cc23)CC1,.,16.4µM*,18.4µM*,.,.
COc1ccc(N2CCN(C(=O)c3cc(-c4ccc(F)cc4)[nH]c3C)CC2)cc1,-11.8%,-20.9%,-19.8%,-14.1,-14.1%
